# Source: PubChem BioAssay AID463082 (The Scripps Research Institute Molecular Screening Center, 2010)
# The campaign covered roughly 330,000 compounds. About 4,900 (1.5%) were called active.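 How the source made its calls: active means inhibition above the mean inhibition across the screen plus 3 SD (cut at about 25% in these data); inactive means the rest.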 Only a selection was taken, and actives are over-represented in it overall.
# Molecular target: Platelet-activating factor acetylhydrolase (Homo sapiens) (UniProt Q13093)
# Assay: inhibition of plasma PAF acetylhydrolase – biochemical, fluorescence polarization, human, primary screen (AID 463082);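 further: inhibitors block binding of the rhodamine activity-based probe so polarization drops; 0% = enzyme with DMSO and 100% = wells lacking pPAFAH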
# Conditions: recombinant pPAFAH, FP-rhodamine probe fluorescence polarization; at 3.39 µM; hits give high values
# Chain of Platelet-activating factor acetylhydrolase (Homo sapiens) (Q13093 whole entry, looked up): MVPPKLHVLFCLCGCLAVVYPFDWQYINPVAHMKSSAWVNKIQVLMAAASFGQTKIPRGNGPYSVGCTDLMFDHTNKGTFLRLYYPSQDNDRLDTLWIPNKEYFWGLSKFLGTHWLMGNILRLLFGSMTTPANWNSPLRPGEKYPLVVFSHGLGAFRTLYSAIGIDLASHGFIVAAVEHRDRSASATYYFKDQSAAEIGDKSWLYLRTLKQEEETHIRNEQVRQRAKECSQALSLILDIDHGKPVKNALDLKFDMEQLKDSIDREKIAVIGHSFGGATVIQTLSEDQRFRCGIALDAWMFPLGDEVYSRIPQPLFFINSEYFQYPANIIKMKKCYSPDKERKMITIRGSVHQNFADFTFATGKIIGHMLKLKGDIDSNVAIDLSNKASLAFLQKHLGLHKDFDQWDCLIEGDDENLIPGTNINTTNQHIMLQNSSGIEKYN
row,SMILES,inhibition
1,COc1cc([N+](=O)[O-])ccc1NC(=O)COC(=O)CCOc1ccc(C)cc1,6.88% (inactive)
2,O=C(Nc1ccccc1F)c1ccccc1-c1ccc(C(F)(F)F)cc1,0.76% (inactive)
3,C=CCn1c(Oc2ccc(C(=O)OC)cc2)nc2c1c(=O)n(C)c(=O)n2C,-2.33% (inactive)
4,O=C(Nc1ccc(Cl)cc1)C1c2cccc[n+]2CC(=O)N1Cc1ccc2c(c1)OCO2 (stereo not drawn),25.9% (active)
5,CCCn1c(N)c(C(=O)CSc2nnc(-c3cccnc3)n2-c2ccc(C)cc2C)c(=O)[nH]c1=O,4.8% (inactive)
6,CC(=O)N(C)c1ccc(NC(=O)C(F)(F)F)cc1,-4.77% (inactive)
7,CCCCc1nc(NCCN)c(C#N)c2c1CSC(C)(C)C2,4.91% (inactive)
8,CC1=C(/C=C/C(C)=C/C=C/C(C)=C/C=C/C=C(C)/C=C/C=C(C)/C=C/C2=C(C)CCCC2(C)C)C(C)(C)CCC1,18.3% (inactive)
9,O=C(O)c1ccc(N/N=C/c2ccc3ncccc3c2)cc1,4.87% (inactive)
10,OCCCC1CCCCN1Cc1nc(Cc2ccccc2Cl)no1 (stereo not drawn),-2.08% (inactive)
11,CC(=O)Nc1ccc(OCCC[n+]2cccc(C(=O)[O-])c2)cc1,-0.37% (inactive)
12,CCc1ccc(C(CNc2nc(C(F)(F)F)nc3ccccc23)N(C)C)cc1 (stereo not drawn),-1.56% (inactive)
13,COc1ccc(C(=O)/C=C/c2ccc(OC3CSC3)cc2)cc1,1.34% (inactive)
14,COc1ccc(S(=O)(=O)N2CCN(C)CC2)c(C)c1,-1.79% (inactive)
15,CC(=O)c1ccc(-c2nnc(CCC(=O)N(C)Cc3cnc4ccccn34)o2)s1,3.22% (inactive)
16,O=S(=O)(N/N=C\c1cccn1-c1ccccc1)c1ccc2ccccc2c1,25% (active)
17,O=C(Nc1ccccc1C(=O)N1CCOCC1)c1ccc(CSc2ccccc2)cc1,4.67% (inactive)
18,Cc1cc(NC(=O)c2ccccc2C)no1,2.84% (inactive)
19,Cc1nc(NC(=O)c2cccc(Cl)c2)sc1-c1csc(Nc2cccc(Cl)c2)n1,11.3% (inactive)
20,Cc1cc(/C=C2\SC(=Nc3ccc(N4CCOCC4)cc3)N(C)C2=O)c(C)n1-c1cccnc1,2.99% (inactive)

row,SMILES,inhibition
1,O=C(O)/C(=C/c1cccnc1)NC(=O)c1ccccc1,-3.24% (inactive)
2,Cc1cc(=O)[nH]c(SCc2cccc(F)c2)n1,-3.14% (inactive)
3,CN(CC(=O)NCC(c1ccccc1)N1CCCC1)S(=O)(=O)c1ccc(Cl)cc1 (stereo not drawn),-2.68% (inactive)
4,COc1ccc2sc(-c3ccc(N(C)C)cc3)c(C#CCO)c2c1,17.2% (inactive)
5,CCCCOc1ccc(C(=O)NCC(=O)OCC(=O)N2CCN(S(=O)(=O)c3ccc(C)cc3C)CC2)cc1,28% (active)
6,Cn1c2ccccc2c2cc(/C=C(\NC(=O)c3ccccc3)C(=O)NCC(=O)O)ccc21,24.7% (active)
7,CCC(C)NC(=O)CSC1=Nc2ccccc2C2=NC(CCC(=O)NCc3ccco3)C(=O)N12 (stereo not drawn),2.48% (inactive)
8,COc1ccccc1NC1=NC(c2ccc(Cl)cc2)N=C(N)N1 (stereo not drawn),1.26% (inactive)
9,CN(Cc1cccs1)C(=O)CN1C(=O)c2ccccc2S1(=O)=O,4.08% (inactive)
10,CC(C)N1CCC(=NNc2ccc([N+](=O)[O-])cc2S(=O)(=O)N2CCOCC2)CC1,5.77% (inactive)
11,O=C(NCc1ccccn1)c1ccc2nc(-c3ccco3)c(-c3ccco3)nc2c1,65.8% (active)
12,Cc1nc2ccccc2c(=O)n1-c1ccc(F)c(NC(=O)c2cccs2)c1,-0.28% (inactive)
13,CCc1cccc2c(=O)c(C(=O)NCCCOC)c[nH]c12,3.69% (inactive)
14,O=C(NN=Cc1ccc(N2CCOCC2)cc1)c1cc2ccccc2cc1O,23.5% (inactive)
15,CCOc1ccc(N(C)S(=O)(=O)c2cnc[nH]2)cc1,4.67% (inactive)
16,O=C(COC(=O)Cc1ccc(Br)cc1)Nc1c(F)c(F)c(F)c(F)c1F,32.9% (active)
17,CC(Oc1ccccc1)C(=O)Nc1oc(-c2ccco2)c(-c2ccco2)c1C#N (stereo not drawn),28.7% (active)
18,O=C(NCCN1CCOCC1)c1cccc(S(=O)(=O)Nc2ccc(F)cc2)c1,22.9% (inactive)
19,Cn1cccc1C(C#N)c1ccccc1C#N (stereo not drawn),6.28% (inactive)
20,CN(CC(=O)Nc1ccc(OC(F)(F)F)cc1)C(=O)C1CCC1,2.02% (inactive)

row,SMILES,inhibition
1,Cn1nc(C(C)(C)C)c([N+](=O)[O-])c1C(N)=O,-0.25% (inactive)
2,O=c1oc2ccc(C#CC3(O)CCCCC3)cc2cc1-n1cc(-c2ccsc2)nn1,-0.61% (inactive)
3,Cc1cccc(NC(=S)NCCc2ccc(F)cc2)c1C,3.05% (inactive)
4,Nc1nc(Br)c2ccccc2c1-c1ccc(F)cc1,29.3% (active)
5,O=C(COc1ccccc1)N1CCN=C1SCc1cccc(F)c1,4.42% (inactive)
6,Cc1cc2nc(C(F)(F)F)cc(-c3cccs3)n2n1,-3.12% (inactive)
7,CCCc1cc(=O)[nH]c(SCC(=O)c2c(N)n(CC(C)C)c(=O)n(C)c2=O)n1,0.06% (inactive)
8,CCOC(=O)c1sc(NC(=O)COc2ncnc3ccccc23)c(C(=O)OCC)c1C,0.72% (inactive)
9,COc1ccc(N(CC(=O)Nc2cc(OC)cc(OC)c2)S(=O)(=O)c2c(C)n[nH]c2C)cc1,1.91% (inactive)
10,COc1ccc(NC(=O)CNC(=O)Cc2ccccc2)cc1OC,1.61% (inactive)
11,COCCn1c(SC(C)C(=O)NC2CC2)nnc1-c1cccc(C)c1 (stereo not drawn),-1.49% (inactive)
12,CCN(c1ccccc1)S(=O)(=O)c1cccc(C(=O)NCc2ccccc2CN2CCOCC2)c1,3.38% (inactive)
13,CCc1nc2sc(C(=O)O)c(N)c2c2c1CCCC2,1.17% (inactive)
14,COC/C=C/C1=CC2=CC(=O)C(C)(OC(=O)CCC(=O)OC)C(=O)C2=CO1 (stereo not drawn),32.3% (active)
15,CCOC(=O)C1=C(C)OC(N)=C(C#N)C1c1cncc(-c2ccc(F)cc2)c1 (stereo not drawn),2.24% (inactive)
16,CCCc1cc(=O)[nH]c(SCC(=O)c2cc(C)n(CCC)c2C)n1,25.1% (active)
17,COc1cccc(CNc2nc(C(F)(F)F)nc3ccccc23)c1,2.55% (inactive)
18,C=C1c2cccc(OC)c2O[C@H](C(=O)OCC)[C@@H]1CCCCCC,9.96% (inactive)
